High-throughput results (PubChem)
Rows were chosen to be rich in hits. Some 3% of all compounds tested hit in one or more screens of this group.
p53ts 39C kill: qHTS Screen for Compounds that Selectively Target Cancer Cells with p53 Mutations: Cytotoxicity of p53ts Cells at the Nonpermissive Temperature; Potency, µM (titrated, usually from 46.1 µM), inactives show at the top dose activity change, negative = cell killing, usual class: cytotoxic; H1299-p53A138V viability at 39C, ATP luminescence, 24 h; AID 902, 2007; 1.5% of 130,000 active; note: % is set by controls: 0 for no effect and ±100 for the full control effect; nearly all actives have a fitted effect of over 55% in size
Peg3 imprint: qHTS Assay for Compounds that Induce Erasure of Genomic Imprints | Potency, µM (top dose mostly 60.7 µM), for inactives: top-dose activity change, positive = activation, actives largely listed as activators | mouse ES Peg3-LacZ reporter, beta-gal luminescence, 40 h | 0.02% of 110,000 active | AID 1948, 2009
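Each well holds 300 Peg3LacZ-Neo (maternal) female ES cells incubated 40 h at 37C, 5% CO2. LacZ is measured by BetaGlo luminescence, with AC50 and maximum efficacy derived from dose-response curves.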
p53ts 32C kill: qHTS Screen for Compounds that Selectively Target Cancer Cells with p53 Mutations: Cytotoxicity of p53ts Cells at the Permissive Temperature; Potency, µM (highest dose often 46.1 µM), without a hit: at the top dose activity change, negative = cytotoxicity, most hits filed as cytotoxic; H1299-p53A138V at 32C, ATP luminescence viability, 24 h; 0.93% of 130,000 active;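 note: 0% = DMSO and -100% = full killing by reference compound; nearly all actives have a fitted effect of over 55% in size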
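Cells: H1299 p53ts (A138V), 600/well, pre-incubated 16–30 h at 37C. Cpd up to 46 uM, 24 h, 32C. Readout: ATPlite luminescence, 20 min RT. Normalization: DMSO vs tamoxifen 100 uM. AC50 by Hill equation.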
IkB signaling: IkB Signaling | ABC-DLBCL IkBa-CBG/CBR dual luciferase ratio, 4 h; response scale: scaled: untreated 0%, proteasome inhibitor 100% | Potency, µM (doses to about 57.1 µM), without a hit: top-dose IkBa stabilization activation | 0.04% of 110,000 active; active = well fitted curve in the direction sought with a large enough effect in the signal ratio, not every such curve was filed as active; inconclusive = small, poorly fitted or top-dose-only effect, or a change in a side signal; the % refers to the signal ratio;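 note: the direction sought is a rising ratio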
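In this assay, an IκBα–CBG68 fusion accumulates when IKK-driven degradation is blocked; native CBR normalizes for cell number. OCI-Ly3 cells were treated 4 h with compound and doxycycline, then green and red light read after Chroma-Glo addition.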
CRE-bla Fsk: Cell signaling CRE-BLA (Fsk stim). CHO CRE-bla reporter (cAMP response element driving beta-lactamase), forskolin EC10, beta-lactamase ratio. Potency, µM (titrated, usually from 38.2 µM), without a hit: at the top dose activity change, negative = inhibition, most hits filed as activators. 2.5% of 71,000 active; active = well fitted activation curve with a large enough effect in the signal ratio, with a control signal flat, not every such curve was filed as active; inconclusive = small, poorly fitted or top-dose-only effect, or effect the other way, or a change in a side signal; the % refers to the signal ratio; note: % of control where 0% means no effect
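Cells were plated overnight at 37 °C, exposed to compound titrations plus EC10 NKH 477 for 3 h, then given CCF4 dye for 2 h at room temperature. Blue/green (460/530 nm) ratio was converted to %Activity and AC50 values calculated.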
Active calls of the source: *; u = inconclusive; x = not tested or not shown; [ ] = another dose, or the depositor's remark. Unless noted, calls come from the whole dose curve; as a rule, active = well fitted curve in the direction sought with a large enough effect; inconclusive = small, poorly fitted or top-dose-only effect, or another doubt; inactive = no such curve, though single readings can be large; an effect the other way counts as inactive or inconclusive. Potency is the fitted concentration of half-maximal effect.

SMILES	p53ts 39C kill	Peg3 imprint	p53ts 32C kill	IkB signaling	CRE-bla Fsk
c1ccc2nc(-c3nc4ccccc4[nH]3)ccc2c1	2µM*	-94%	3.2µM*	u	4%
COc1ccc(NC(=O)C2=C(C)Nc3nc(SCc4ccccc4C)nn3C2c2cc(OC)c(O)c(OC)c2)cc1 (centres undefined)	21%	2%[10.9 µM]	4%	2%	x
COC(=O)c1sccc1S(=O)(=O)N(CC(=O)NCc1ccccc1)c1ccc(C)c(C)c1	-9%	-8%[10.9 µM]	3%	u	x
Cc1nnc(NC(=O)C(C)Sc2nncn2C)s1 (centres undefined)	14%	-20%	-8%	-2%	-14%
CCN1c2ccccc2-c2nc3ccccc3n2C1c1ccccn1 (centres undefined)	0%	-13%	3%	1%	13µM*
Cc1ccc(NC(=O)N2CCc3ccccc32)cc1	5µM*	x	4.5µM*	x	x
OCc1cc([C@@H](O)CNCCCCCCOCCCCc2ccccc2)ccc1O	13µM*	-16%	-2%	u	-29%
COC(=O)CNc1c(-c2ccccn2)nc2ccc(Br)cn12	13µM*	-90%	16µM*	16%	16%
CCc1nc(SCCO)c2oc3ccccc3c2n1	-5%	-15%	-15%	-4%	4µM*
CC(C)c1cc(-c2nc(-c3ccc(Cl)cc3)no2)n[nH]1	u	-6%[10.9 µM]	-15%	u	x
Cc1ccc(-c2nn3c(C)nnc3c3ccccc23)cc1S(=O)(=O)NCCO	10%	-8%[10.9 µM]	-5%	u	x
CN(C)C(=O)CSc1cccc2cccnc12	-2%	-26%	0%	u	-18%
COC(=O)CSc1nc(-c2ccccc2)cc(-c2ccco2)c1C#N	-3%	-6%	-8%	0%	11%
Cc1ccc(NC(=O)N2CCC(c3ccccc3)C2)cc1C (centres undefined)	13µM*	-12%[10.9 µM]	u	21%	x
Cc1ccc(NC(=O)CSc2nccn2-c2ccccc2)cc1	3%	-8%[10.9 µM]	28%	4%	x
O=c1c(-c2ccc(Cl)cc2)nc2cnc(N3CCOCC3)nc2n1C[C@H]1CCCO1	-3%	-2%	17%	0%[11.4 µM]	0.79µM*
Cc1ccc(C(=O)Nc2cccc(C(=O)O)c2)cc1S(=O)(=O)N1CCCCC1	u	-90%	13µM*	2%	0%[7.6 µM]
Cc1ccc(Cn2c(C(=O)O)c(CNCc3ccc(OC(C)C)cc3)c3ccc(C)cc32)cc1	16µM*	-14%[10.9 µM]	-7%	u	x
c1ccc2sc(-c3ccc4c(c3)OCO4)nc2c1	7.9µM*	-94%	16µM*	u	11%
O=C1N(Cc2ccccc2Cl)c2ccccc2C1(O)c1c[nH]c2ccccc12 (centres undefined)	u	4%[10.9 µM]	8%	u	x
COc1ccc(Nc2cc(C)nc3nc(C)nn23)cc1Cl	3%	-11%	8%	1%	u
CCc1ccc(NC(=O)Cn2c(=O)n(-c3cc(C)cc(C)c3)c(=O)c3oc4ccccc4c32)cc1	u	10%[10.9 µM]	-8%	u	x
Cc1cc2ccccc2n1CCNC(=O)COc1ccccc1	15%	-15%	-4%	-4%	10µM*
Cc1ccc2cc(/C=N/Nc3nc4ccccc4[nH]3)c(Cl)nc2c1	3.5µM*	x	x	x	x
O=C(CSc1nnc(NC(=O)NC2CCCCC2)s1)Nc1ccccc1F	10µM*	7%[10.9 µM]	10µM*	-3%	x
SMILES	p53ts 39C kill	Peg3 imprint	p53ts 32C kill	IkB signaling	CRE-bla Fsk
CCOc1ccc(NC(=O)Nc2cccc(C)n2)cc1	u	4%[10.9 µM]	-22%	-4%	x
CCNc1ncc2nc(C)c(=O)n(-c3ccc(OC)cc3)c2n1	-17%	-9%	0%	1%[11.4 µM]	u
O=C(CSc1nccn1Cc1ccc(Cl)cc1)Nc1nc2ccccc2s1	-7%	13%[10.9 µM]	31%	u	x
Cn1c(=O)n(Cc2ccccc2)c(=O)c2c1nc1n2CCCN1C1CCCCC1	-13%	7%	-2%	2%	u
CCc1ccc(CNc2nc3nc(C)c(Cc4ccccc4)c(=O)n3[nH]2)cc1	-19%	-9%[10.9 µM]	-19%	u	x
Cc1[nH]nc2nc(SCC(=O)NCC3CCCO3)n(-c3ccc(Br)cc3)c(=N)c12 (centres undefined)	0%	-12%	20%	-2%	7.9µM*
Cc1cc(N2CCN(C(=O)c3ccco3)CC2)n2nc(C)c(-c3ccccc3)c2n1	1%	-4%	-2%	1%	7.9µM*
Cc1ccc(C)c(Nc2nn3c(=O)c4ccc(C(=O)NCCC5=CCCCC5)cc4nc3s2)c1	23%	22%[10.9 µM]	u	-1%	x
O=c1c2ccccc2nc(-c2ccco2)n1/N=C/c1ccco1	7%	-40%	-4%	1%	10µM*
Cc1nc(NCCCn2ccnc2)c2oc3ccccc3c2n1	-10%	1%	-7%	-3%	13µM*
CCOc1ccccc1CNC(=O)c1ccc(CS(=O)Cc2cccc(Cl)c2)o1 (centres undefined)	-24%	-12%[10.9 µM]	-2%	u	x
COc1cc(O)c2c(=O)cc(-c3ccccc3)oc2c1	-28%	-15%	-16%	-4%[11.4 µM]	u
Cn1c(=O)n(C)c2cc(N3CCOCC3)c(NC(=O)c3c(F)cccc3F)cc21	8%	-4%[10.9 µM]	-7%	-5%	x
COc1ccc(NC(=O)C2CCCN(c3nnc(C)c4c(C)n(-c5ccccc5)nc34)C2)cc1Cl (centres undefined)	10µM*	-15%[10.9 µM]	u	u	x
CC(C)Nc1oc(-c2cccc3ccccc23)nc1C#N	-23%	-17%	-16%	-3%	13µM*
CC(=O)c1ccc(S(=O)(=O)Nc2cccc(-c3ccc(N4CCCCC4)nn3)c2)cc1	5µM*	-17%[10.9 µM]	10µM*	u	x
CC(=O)c1cc2c(cc1N/C(=N/S(=O)(=O)c1ccc(F)cc1)c1ccccc1)OCO2	11%	-8%[10.9 µM]	-1%	0%	x
Cc1cccc2cc3c(NC(=O)CC(C)C)nn(C)c3nc12	1%	-5%	1%	-1%	10µM*
O=C(NC1CCCC1)c1ccc(CSc2nc3cccnc3n2Cc2ccc(F)cc2)cc1	x	x	4%	x	x
CCNc1ncc2nc(-c3ccc(Cl)cc3)c(=O)n(C[C@H]3CCCO3)c2n1	15%	4%	6%	-2%[11.4 µM]	6.3µM*
O=C(CCCn1c(=O)c2sccc2n(Cc2ccc(F)cc2Cl)c1=O)NCc1ccc2c(c1)OCO2	2%	-10%[10.9 µM]	5%	u	x
CCN1CCN(Cc2ccc(NC(=O)Nc3ccccc3Cl)cc2)CC1	7.9µM*	-16%	10µM*	1%	2%
CC(=O)c1c(C)nc2cc(Cl)ccc2c1N	-7%	-13%	-9%	-2%	10µM*
N#Cc1cc(C(=O)c2ccccc2OCC(=O)Nc2ccccc2)cn(C2CCCCC2)c1=O	2%	x	-2%	x	x
